How the values were obtained:
Assay in all cases: DAPPL (digital affinity profiling via proximity ligation, sequencing); 10 mM Tris-HCl pH 7.5, 50 mM NaCl, 1 mM DTT, 4% glycerol, room temperature, 30 min; GST-TFs on glutathione beads, 16-mer random dsDNA library, 0.1% formaldehyde crosslink after washing; high values mean tight binding
Conditions in all cases: protein: recombinant; tags: N-terminal GST; dsDNA, one strand shown
FLI1 = molecular target: T1, FLI1 (Homo sapiens, UniProt Q01543 1-452)
T1 sequence: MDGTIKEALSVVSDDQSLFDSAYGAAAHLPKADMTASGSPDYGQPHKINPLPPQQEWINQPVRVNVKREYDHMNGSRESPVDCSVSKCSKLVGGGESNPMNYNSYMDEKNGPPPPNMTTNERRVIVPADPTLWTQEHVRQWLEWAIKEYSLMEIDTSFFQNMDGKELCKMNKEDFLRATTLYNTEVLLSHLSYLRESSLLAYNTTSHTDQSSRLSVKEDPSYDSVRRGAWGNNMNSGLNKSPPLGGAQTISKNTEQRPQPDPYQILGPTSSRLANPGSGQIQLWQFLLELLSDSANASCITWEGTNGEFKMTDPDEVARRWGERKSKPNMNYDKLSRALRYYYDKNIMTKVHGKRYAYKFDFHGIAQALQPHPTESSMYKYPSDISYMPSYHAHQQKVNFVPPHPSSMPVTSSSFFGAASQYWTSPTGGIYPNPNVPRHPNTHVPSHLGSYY
How it was run: (§1)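 Binding signal is defined as a hexamer's read frequency for one factor over its frequency for the tag-only sample. To obtain reads, GST-fused human transcription factors were expressed in yeast, captured on glutathione beads, barcoded with DNA and pooled with that sample. Pools met 200 nmole of a 16-mer random double-stranded DNA library in Tris/NaCl/DTT/glycerol buffer for 30 min at room temperature before washing, 0.1% formaldehyde crosslinking, proximity ligation (BsaI/T4 ligase, 1 h, 37 °C), PCR and Illumina NextSeq500 sequencing.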

ELK1 = molecular target: T2, ELK1 (Homo sapiens, UniProt P19419 1-428)
T2 sequence: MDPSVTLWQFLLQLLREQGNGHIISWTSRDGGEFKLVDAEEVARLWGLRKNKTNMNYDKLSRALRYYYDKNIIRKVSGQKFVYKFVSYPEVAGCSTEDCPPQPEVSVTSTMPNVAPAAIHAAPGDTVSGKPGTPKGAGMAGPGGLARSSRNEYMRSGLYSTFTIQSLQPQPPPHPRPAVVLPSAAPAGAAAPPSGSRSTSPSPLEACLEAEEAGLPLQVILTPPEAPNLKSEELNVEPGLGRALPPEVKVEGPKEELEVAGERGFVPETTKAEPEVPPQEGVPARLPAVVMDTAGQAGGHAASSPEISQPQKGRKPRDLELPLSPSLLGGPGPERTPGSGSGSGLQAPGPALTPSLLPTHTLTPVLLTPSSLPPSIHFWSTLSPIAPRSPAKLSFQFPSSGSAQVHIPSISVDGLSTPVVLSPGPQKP
How it was run: as §1

GABPA = molecular target: T3, GABPA (Homo sapiens, UniProt Q06546 1-454)
T3 sequence: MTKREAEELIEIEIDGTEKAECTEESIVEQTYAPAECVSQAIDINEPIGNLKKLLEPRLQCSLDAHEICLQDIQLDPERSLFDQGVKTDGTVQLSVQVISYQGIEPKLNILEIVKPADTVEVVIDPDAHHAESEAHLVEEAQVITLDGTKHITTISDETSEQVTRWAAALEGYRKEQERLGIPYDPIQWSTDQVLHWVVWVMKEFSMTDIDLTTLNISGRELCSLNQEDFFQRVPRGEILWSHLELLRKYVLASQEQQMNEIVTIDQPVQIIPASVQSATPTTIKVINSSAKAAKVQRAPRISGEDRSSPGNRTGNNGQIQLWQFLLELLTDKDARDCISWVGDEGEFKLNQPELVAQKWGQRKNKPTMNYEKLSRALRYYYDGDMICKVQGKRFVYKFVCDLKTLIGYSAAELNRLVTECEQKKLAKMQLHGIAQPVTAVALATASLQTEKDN
How it was run: as §1

ERG = molecular target: T4, ERG (Homo sapiens, UniProt P11308 1-479)
T4 sequence: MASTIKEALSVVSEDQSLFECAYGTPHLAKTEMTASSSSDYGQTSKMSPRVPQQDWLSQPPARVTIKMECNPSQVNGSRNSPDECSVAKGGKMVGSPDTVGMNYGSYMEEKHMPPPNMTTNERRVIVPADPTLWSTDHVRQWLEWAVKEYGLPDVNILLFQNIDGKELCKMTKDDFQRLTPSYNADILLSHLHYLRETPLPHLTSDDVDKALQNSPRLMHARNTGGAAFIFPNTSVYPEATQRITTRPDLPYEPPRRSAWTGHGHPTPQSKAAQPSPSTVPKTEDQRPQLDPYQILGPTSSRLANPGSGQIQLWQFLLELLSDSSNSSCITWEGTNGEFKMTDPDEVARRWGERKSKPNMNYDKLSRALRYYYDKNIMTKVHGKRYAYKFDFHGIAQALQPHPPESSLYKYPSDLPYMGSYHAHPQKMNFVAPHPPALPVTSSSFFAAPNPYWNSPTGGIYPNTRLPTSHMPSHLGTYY
How it was run: as §1

ELF1 = ELF1 (Homo sapiens, UniProt P32519 1-619)
ELF1, sequence (P32519 whole entry): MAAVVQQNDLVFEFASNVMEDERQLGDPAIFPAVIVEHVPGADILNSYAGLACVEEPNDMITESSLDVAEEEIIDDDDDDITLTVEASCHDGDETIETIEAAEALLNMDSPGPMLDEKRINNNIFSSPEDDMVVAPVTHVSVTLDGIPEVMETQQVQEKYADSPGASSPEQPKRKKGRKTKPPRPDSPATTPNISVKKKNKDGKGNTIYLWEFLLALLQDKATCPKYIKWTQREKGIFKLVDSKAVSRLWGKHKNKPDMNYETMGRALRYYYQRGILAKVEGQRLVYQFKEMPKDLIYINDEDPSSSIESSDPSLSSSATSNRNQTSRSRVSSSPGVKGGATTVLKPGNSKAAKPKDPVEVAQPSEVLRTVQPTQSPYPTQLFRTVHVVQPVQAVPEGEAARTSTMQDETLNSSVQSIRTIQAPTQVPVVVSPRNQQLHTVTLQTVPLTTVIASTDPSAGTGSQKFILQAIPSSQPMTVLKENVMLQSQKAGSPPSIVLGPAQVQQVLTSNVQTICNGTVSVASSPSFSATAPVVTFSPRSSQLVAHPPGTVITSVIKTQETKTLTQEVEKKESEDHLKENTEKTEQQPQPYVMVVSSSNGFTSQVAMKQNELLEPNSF
How it was run: as §1

EHF = molecular target: T5, EHF (Homo sapiens, UniProt Q9NZC4 1-300)
T5 sequence: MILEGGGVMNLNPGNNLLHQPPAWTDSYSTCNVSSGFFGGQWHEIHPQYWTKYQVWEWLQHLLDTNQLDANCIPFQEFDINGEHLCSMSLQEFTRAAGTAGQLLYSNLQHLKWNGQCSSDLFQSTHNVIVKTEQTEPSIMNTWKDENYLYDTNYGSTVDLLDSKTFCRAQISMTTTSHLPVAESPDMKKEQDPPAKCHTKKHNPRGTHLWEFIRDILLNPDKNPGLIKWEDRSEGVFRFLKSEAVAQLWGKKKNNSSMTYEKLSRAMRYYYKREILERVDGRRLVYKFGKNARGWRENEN
How it was run: as §1

SPI1 = SPI1 (Homo sapiens, UniProt P17947 1-270)
How it was run: as §1

SPIB = SPIB (Homo sapiens, UniProt Q01892 1-262)
SPIB, sequence (Q01892 whole entry): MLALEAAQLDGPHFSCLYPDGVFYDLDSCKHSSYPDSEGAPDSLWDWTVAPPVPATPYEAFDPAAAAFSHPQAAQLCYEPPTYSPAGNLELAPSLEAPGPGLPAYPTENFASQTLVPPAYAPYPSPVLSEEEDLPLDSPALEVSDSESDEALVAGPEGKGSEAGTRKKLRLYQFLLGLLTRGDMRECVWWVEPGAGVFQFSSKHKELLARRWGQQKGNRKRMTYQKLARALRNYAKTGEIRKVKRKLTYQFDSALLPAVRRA
How it was run: as §1

ELK3 = molecular target: T6, ELK3 (Homo sapiens, UniProt P41970 1-407)
T6 sequence: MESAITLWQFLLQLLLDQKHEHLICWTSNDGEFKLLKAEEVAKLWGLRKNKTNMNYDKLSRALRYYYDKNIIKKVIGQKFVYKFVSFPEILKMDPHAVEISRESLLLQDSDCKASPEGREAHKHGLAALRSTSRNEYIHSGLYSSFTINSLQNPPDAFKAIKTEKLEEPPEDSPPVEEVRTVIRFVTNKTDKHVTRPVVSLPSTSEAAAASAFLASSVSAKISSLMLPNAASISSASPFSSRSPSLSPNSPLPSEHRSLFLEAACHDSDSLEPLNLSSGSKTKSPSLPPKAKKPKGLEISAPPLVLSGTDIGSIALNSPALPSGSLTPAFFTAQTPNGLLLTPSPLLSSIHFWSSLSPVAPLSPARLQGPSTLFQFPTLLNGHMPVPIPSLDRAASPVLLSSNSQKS
How it was run: as §1

FEV = molecular target: T7, FEV (Homo sapiens, UniProt Q99581 1-238)
T7 sequence: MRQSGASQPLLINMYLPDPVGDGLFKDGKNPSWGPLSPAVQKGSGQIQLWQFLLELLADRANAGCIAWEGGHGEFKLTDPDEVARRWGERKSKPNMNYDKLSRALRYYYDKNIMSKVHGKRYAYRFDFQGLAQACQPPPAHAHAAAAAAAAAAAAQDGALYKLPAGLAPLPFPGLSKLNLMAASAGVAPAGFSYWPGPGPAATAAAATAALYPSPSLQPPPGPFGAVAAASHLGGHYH
How it was run: as §1

ETV5 = ETV5 (Homo sapiens, UniProt P41161 1-510)
ETV5, sequence (P41161 whole entry): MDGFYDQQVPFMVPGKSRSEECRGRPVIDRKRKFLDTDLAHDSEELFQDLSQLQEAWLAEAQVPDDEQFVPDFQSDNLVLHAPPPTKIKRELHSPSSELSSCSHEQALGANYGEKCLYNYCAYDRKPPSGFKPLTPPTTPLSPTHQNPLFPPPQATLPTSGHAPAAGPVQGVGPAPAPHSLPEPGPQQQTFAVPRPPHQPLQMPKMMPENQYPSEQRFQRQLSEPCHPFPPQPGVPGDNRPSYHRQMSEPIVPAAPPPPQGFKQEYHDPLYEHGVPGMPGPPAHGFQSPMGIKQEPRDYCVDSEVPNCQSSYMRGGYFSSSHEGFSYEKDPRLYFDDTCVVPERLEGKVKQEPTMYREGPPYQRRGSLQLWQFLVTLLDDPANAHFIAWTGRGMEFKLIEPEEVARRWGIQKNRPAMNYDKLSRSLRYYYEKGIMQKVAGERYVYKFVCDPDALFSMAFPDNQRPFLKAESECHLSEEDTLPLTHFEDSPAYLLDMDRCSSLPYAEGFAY
How it was run: as §1

SPIC = molecular target: T8, SPIC (Homo sapiens, UniProt Q8N5J4 1-248)
T8 sequence: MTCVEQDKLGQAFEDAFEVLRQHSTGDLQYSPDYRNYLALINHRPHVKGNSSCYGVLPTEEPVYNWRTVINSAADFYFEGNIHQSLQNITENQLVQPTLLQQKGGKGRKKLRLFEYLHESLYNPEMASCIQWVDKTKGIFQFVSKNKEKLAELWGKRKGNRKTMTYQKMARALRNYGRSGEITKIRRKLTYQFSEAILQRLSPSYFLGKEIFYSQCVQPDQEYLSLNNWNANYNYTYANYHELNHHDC
How it was run: as §1

ELF4 = ELF4 (Homo sapiens, UniProt Q99607 1-663)
ELF4, sequence (Q99607 whole entry): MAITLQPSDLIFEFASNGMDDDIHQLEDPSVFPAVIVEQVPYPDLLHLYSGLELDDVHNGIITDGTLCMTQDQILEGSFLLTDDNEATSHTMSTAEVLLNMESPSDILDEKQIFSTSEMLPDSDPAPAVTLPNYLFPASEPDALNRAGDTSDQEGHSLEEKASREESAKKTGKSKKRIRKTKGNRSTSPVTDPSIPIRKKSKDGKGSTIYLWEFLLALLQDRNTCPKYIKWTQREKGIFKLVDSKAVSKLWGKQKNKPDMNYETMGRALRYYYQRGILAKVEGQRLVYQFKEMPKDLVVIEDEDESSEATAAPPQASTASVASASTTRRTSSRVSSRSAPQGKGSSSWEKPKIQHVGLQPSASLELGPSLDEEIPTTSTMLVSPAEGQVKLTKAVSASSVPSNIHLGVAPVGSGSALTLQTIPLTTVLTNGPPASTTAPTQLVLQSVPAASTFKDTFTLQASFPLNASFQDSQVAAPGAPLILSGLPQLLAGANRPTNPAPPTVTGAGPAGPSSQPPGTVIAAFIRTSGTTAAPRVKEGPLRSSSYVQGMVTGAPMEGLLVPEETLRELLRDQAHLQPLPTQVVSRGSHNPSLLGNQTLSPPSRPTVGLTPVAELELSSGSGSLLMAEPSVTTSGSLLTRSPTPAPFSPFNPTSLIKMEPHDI
How it was run: as §1

ELK4 = molecular target: T9, ELK4 (Homo sapiens, UniProt P28324-2 1-405)
T9 sequence: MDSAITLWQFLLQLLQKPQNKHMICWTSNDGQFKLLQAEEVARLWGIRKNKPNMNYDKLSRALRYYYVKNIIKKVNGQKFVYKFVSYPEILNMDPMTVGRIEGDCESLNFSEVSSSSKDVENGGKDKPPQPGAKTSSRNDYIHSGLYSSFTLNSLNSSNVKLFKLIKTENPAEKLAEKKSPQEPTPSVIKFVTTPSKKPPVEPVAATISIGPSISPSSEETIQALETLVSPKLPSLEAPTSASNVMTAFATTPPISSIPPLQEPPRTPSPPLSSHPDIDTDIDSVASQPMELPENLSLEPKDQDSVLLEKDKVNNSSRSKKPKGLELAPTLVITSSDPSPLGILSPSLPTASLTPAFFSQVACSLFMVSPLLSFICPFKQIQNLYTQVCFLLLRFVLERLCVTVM
How it was run: as §1

ETV2 = molecular target: T10, ETV2 (Homo sapiens, UniProt O00321 1-342)
T10 sequence: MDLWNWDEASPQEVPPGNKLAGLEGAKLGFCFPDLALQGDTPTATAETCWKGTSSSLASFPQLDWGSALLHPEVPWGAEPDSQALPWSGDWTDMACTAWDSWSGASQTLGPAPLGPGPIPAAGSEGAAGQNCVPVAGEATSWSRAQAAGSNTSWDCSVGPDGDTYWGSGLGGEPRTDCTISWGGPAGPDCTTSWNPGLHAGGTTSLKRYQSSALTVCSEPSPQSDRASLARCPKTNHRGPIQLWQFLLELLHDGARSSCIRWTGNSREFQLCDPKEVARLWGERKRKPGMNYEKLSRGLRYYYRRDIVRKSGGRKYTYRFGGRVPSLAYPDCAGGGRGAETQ
How it was run: as §1

ELF3 = molecular target: T11, ELF3 (Homo sapiens, UniProt P78545 1-371)
T11 sequence: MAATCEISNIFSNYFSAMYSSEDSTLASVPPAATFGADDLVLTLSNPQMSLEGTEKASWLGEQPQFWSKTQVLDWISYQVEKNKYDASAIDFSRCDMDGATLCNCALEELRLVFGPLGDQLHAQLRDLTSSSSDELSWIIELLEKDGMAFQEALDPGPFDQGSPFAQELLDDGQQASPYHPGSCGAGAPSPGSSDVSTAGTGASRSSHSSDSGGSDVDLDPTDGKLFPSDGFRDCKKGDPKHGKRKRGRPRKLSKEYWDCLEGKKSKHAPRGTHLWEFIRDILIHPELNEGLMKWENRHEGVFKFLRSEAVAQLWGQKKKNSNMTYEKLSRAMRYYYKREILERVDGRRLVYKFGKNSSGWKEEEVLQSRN
How it was run: as §1

ETV1 = ETV1 (Homo sapiens, UniProt P50549 1-477)
ETV1, sequence (P50549 whole entry): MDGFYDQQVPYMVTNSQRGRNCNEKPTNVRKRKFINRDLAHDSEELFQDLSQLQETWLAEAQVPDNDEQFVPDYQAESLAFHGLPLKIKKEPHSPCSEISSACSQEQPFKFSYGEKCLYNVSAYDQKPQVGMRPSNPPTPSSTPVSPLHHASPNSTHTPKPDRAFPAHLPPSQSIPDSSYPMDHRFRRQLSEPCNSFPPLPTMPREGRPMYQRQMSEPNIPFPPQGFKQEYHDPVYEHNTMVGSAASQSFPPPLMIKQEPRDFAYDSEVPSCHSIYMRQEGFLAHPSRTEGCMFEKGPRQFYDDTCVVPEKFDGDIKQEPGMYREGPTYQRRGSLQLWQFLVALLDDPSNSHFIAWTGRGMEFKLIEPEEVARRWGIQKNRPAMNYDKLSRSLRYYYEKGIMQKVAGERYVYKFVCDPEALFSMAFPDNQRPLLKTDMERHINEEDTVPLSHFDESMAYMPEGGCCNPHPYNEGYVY
How it was run: as §1

Q: With CACACA as the sequence, how does the binding signal (FLI1) read?
A: 1.17 fold enrichment (6-mer frequency, TF over GST control)

Q: What about the binding signal (ELK1) of the same sequence?
A: 1.08 fold enrichment (6-mer frequency, TF over GST control)

Q: And the binding signal (GABPA)?
A: 1.14 fold enrichment (6-mer frequency, TF over GST control)

Q: And the binding signal (ERG)?
A: 1.15 fold enrichment (6-mer frequency, TF over GST control)

Q: What about the binding signal (ELF1) of the same sequence?
A: 1.16 fold enrichment (6-mer frequency, TF over GST control)

Q: And the binding signal (EHF)?
A: 1.19 fold enrichment (6-mer frequency, TF over GST control)

Q: What about the binding signal (SPI1) of the same sequence?
A: 1.07 fold enrichment (6-mer frequency, TF over GST control)

Q: And the binding signal (SPIB)?
A: 1.17 fold enrichment (6-mer frequency, TF over GST control)

Q: What about the binding signal (ELK3) of the same sequence?
A: 1.2 fold enrichment (6-mer frequency, TF over GST control)

Q: And the binding signal (FEV)?
A: 1.18 fold enrichment (6-mer frequency, TF over GST control)

Q: What about the binding signal (ETV5) of the same sequence?
A: 1.16 fold enrichment (6-mer frequency, TF over GST control)

Q: And the binding signal (SPIC)?
A: 1.07 fold enrichment (6-mer frequency, TF over GST control)

Q: And the binding signal (ELF4)?
A: 1.16 fold enrichment (6-mer frequency, TF over GST control)

Q: What about the binding signal (ELK4) of the same sequence?
A: 1.1 fold enrichment (6-mer frequency, TF over GST control)

Q: What about the binding signal (ETV2) of the same sequence?
A: 1.23 fold enrichment (6-mer frequency, TF over GST control)

Q: And the binding signal (ELF3)?
A: 1.09 fold enrichment (6-mer frequency, TF over GST control)

Q: What about the binding signal (ETV1) of the same sequence?
A: 1.06 fold enrichment (6-mer frequency, TF over GST control)
